PubChem BioAssay AID1508600 (Functional Genomics Laboratory (NCATS/FGL), 2020)
In all, about 53,000 sequences went through this assay and about 3,700 (7%) were called active. The full list was thinned out, with actives kept by preference. A number with no mark means an inactive call.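 Rule for the calls: active = gene knockdowns whose robust z-score for IL-1 alpha signal is at least 2 or at most -2, so actives lie on both sides; inactive = the rest.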

Test: Components of the Cytosolic LPS Sensing Pathway: Gene Identification via Genome-wide siRNA Screen;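 note: robust z of the log signal after scaling to non-targeting control siRNA wells of the plate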
Settings: RAW264.7 macrophages, IL-1a HTRF, actives lie on both sides, screened at 100 nM (by protocol), cells primed 5 h with Pam3CSK4 first
How it was run: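 Using IL-1a HTRF as read-out, the screen measured release from RAW264.7 cells after 48h siRNA knockdown (100 nM), 5 h Pam3CSK4 priming and 24 h cytosolic LipidA. Values were expressed relative to negative-control wells as robust z-scores.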
Sequence GGGCUGUUCCAUUUCUUUATT against Atcay has a z-score of 0.727. In the case of GGCCCAUAUCUGCUCUCAUTT against Ssc5d, the z-score is reported as -2.04 (active). In the case of UGGUGAAUACCAGUCUAAUTT against Tnfrsf23, the z-score is reported as 0.0551. Sequence GGAAGUCAACCGAGUCUUCTT against Sp140 has a z-score of 0.011. Sequence GGAACCAGUUUAAAUGAUUTT against Marchf7 has a z-score of 0.04. GCAAUUAGUAUCUAUUACCTT against Txndc17 gave a z-score of -0.448. In the case of GCACCAUGAAUGGAGAUGATT against Prl2c5, the z-score is reported as -2.56 (active). For GGUGGUUGGAGUACUCAAGTT against Capza1, the z-score was -2.53 (active). With GGGCAUGAAUGGUUACUUATT against Mllt6 the z-score was 1.24. For GGCACCUUUCAACGUAACCTT against Ntn3, the z-score was 1.32. For CCCGAUUAUCUAGUGAUACTT against Sbk1, the z-score was 0.311. In the case of GGAACUCCACUUUCUUUUUTT against Ripply3, the z-score is reported as 2.27 (active). For GCUUAUGUUUCUGCCACUCTT against Olfr1136, the z-score was 0.124. GGUGCUGGAUGAAUUUGGGTT against Zp1 gave a z-score of -0.416. In the case of CCAUGGCCAAGAACUAGUUTT against Hp, the z-score is reported as 1.26. Sequence GGAAUUCCUUCACAUCUGGTT against Tc2n has a z-score of 0.4. With GGCUUGAUCUUCGUAGUGGTT against Arf1 the z-score was 0.132. With GGAAGAUAUGAAGGGCUCATT against Mb the z-score was -2.18 (active). Work on GGUCCAGAAGCAGAUGCUUTT against Zdhhc15 yielded a z-score of -0.174. For GGAACAAGAAGACUGUGAATT against Pcnt, the z-score was -0.519. With GGGAAGGAAGAAUUUAUUUTT against 6430571L13Rik the z-score was 1.24. With GCAAAACUUGACUACCGCCTT against Bzw1 the z-score was 2.08 (active). With GGUUUCAAUAAUCCAGGAATT against Naa16 the z-score was 0.352. Sequence GGACAUUAAGAGUGGAAAGTT against Nucb1 has a z-score of 0.777. In the case of GGUUUUAGGAUCCUAGAAGTT against Ap1s1, the z-score is reported as 0.957. Work on GCUUCGGCCUCAGUAUUCATT against Pigb yielded a z-score of 0.0355. Work on CCACUAUUUAAUCUUACCGTT against Hoxc13 yielded a z-score of 0.175. In the case of GGACCUUUAAAGCUAAGCUTT against Ccn5, the z-score is reported as -1.4. For CCCUCCAUGGAAAUGACAUTT against Slit3, the z-score was 2.4 (active). For GGCAUUGGAAUAAAAUUUGTT against Rfk, the z-score was 0.267. GCCAGUGGUAGCGAUAUGATT against Zscan4c showed a z-score of -0.263. Sequence GCUGCCUAUGGCUUCUUCCTT against Tmem160 has a z-score of -1.37. Work on GGGCAGGUUGUCUUUCUACTT against Plpp1 yielded a z-score of 0.997. For GCCUGAUCGAUACGUGAUCTT against Naaladl1, the z-score was 3.35 (active). Work on GGUGAAAGGAGUCAGUCUATT against Agtrap yielded a z-score of -0.013. Sequence GAAGAGACCUUCACAAAGUTT against Hnrnpll has a z-score of -1.52. CUUACGAUACAUAAGAGAATT against Zfp457 gave a z-score of 0.364. With GGAAAAAGCGGAAAUUCAGTT against Pgbd5 the z-score was -0.276. For CCUUAUUUAGCUAAGCAGATT against Ran, the z-score was -2.95 (active). Work on GCUUAGACGACUAGACCUGTT against Slit2 yielded a z-score of -0.186. In the case of GGUGGUUCUCAGCUGUGUATT against Arhgef18, the z-score is reported as -1.08. Work on GGCCAACACUCAGAAAAGGTT against Zfp474 yielded a z-score of 1.59. Work on “GGUAUCCUGAUUGUUGAGUTT against Fam228a” yielded a z-score of 1.18. With GGUCAUUCUCCAAGAACUATT against Ugp2 the z-score was -0.844. With GGUGAUCUAGAAACAACCCTT against Tmco5 the z-score was 0.243. Work on CGAUUGACUUAAGAUUCAGTT against Hlf yielded a z-score of -0.612. Work on GGAGGCAUUCGCAUAGACGTT against Tra2a yielded a z-score of 1.68. With GGCCCUCAAACAGUGCAAATT against Chchd10 the z-score was 2.09 (active). GGGCUUUAGCCUGAGCGAUTT against Gpc1 showed a z-score of -0.916. With GCAUGACCUCAGGUUUUCUTT against Il20rb the z-score was 1.57. GGCCUUUAAUUUCUUACACTT against Akt1s1 gave a z-score of -0.6. Sequence GGCACUCCUCUUUGUUUUCTT against Olfr414 has a z-score of -1.82. GGAGUUAAACAAACAGAGUTT against Psma6 showed a z-score of -0.855. Sequence GGAGAGAAAAAGUAAUAUCTT against Fgf1 has a z-score of 0.843. Sequence CGGAGUUGGGAUUUACCAGTT against Pdia5 has a z-score of -0.594. For GGAUUUGUCAAUGCAAUAATT against Olfr1012, the z-score was -2.68 (active). GCUAUAUAAUGCUUAUGUGTT against Tpr showed a z-score of -0.501. For CCGCUCACUUCUUGAAUAUTT against Rnf125, the z-score was 0.388. Sequence GGAGAUUGGCUUCCAGAAATT against Slc38a7 has a z-score of 0.494. For GCUGUAAGCCAAUUAACAUTT against Emp1, the z-score was 1.06. In the case of GCAUCACGGAUUCGAAUUGTT against Dgkz, the z-score is reported as -1.25. Work on GUACACCACAAUCCUCACCTT against Olfr677 yielded a z-score of -0.0852. Sequence GCCCAAAAAUACUGGAUAUTT against Atp6ap2 has a z-score of -2. “GGAAGUGGAACAGGACGUATT against Caps2” gave a z-score of -1.17. Work on CCCGAGAUGUAUCAUCUAATT against Krcc1 yielded a z-score of -0.31. For CGUGAUGAGUGAAAAUGAUTT against Cd34, the z-score was -2.12 (active). GGGCUAUCGGUUGACAAAUTT against Riok2 showed a z-score of 1.67. With GGCAGUUAUUUCUAUCUUATT against 1700018F24Rik the z-score was 0.683. For GGCCAGUGAGCAGCAUUAUTT against Krt222, the z-score was 0.787. Work on UACUAGCAGAUUAACCACCTT against H2bc4 yielded a z-score of -0.192. With CCAGCCGUAUUACAACUACTT against Bpnt1 the z-score was 2.12 (active). GGUAACGGGACCAACACUUTT against Otop3 showed a z-score of 1.26. In the case of GCAAGCCCUGGAAGAAUUATT against Nat8, the z-score is reported as 2.26 (active). Work on CCGAAUCUCUCACGUGCCATT against Rtn4r yielded a z-score of -0.474. Work on CGUUAGUCUGUGAAUGCACTT against Emc10 yielded a z-score of -0.442. Sequence GGAGUUCUGUCCAUUUUGATT against Olfr1198 has a z-score of 0.45. Work on GGAUAUCACCUUCGAGAUATT against Ankrd7 yielded a z-score of -0.0496. In the case of GAGAACUCUCUAAACAAGUTT against Cks2, the z-score is reported as 0.714. In the case of CCCAUGAUAAUGAAUUAGCTT against Olfr378, the z-score is reported as -0.537. GGCGGUGAUGGAAUGAACATT against Plod2 gave a z-score of 0.706. In the case of GGACAACAUAUUCUGAUAATT against Stmnd1, the z-score is reported as 1.68. Work on “GGUACAGGAAACUCAAAUATT against Lrrc4” yielded a z-score of 0.318. With GGCAAGCUGUAAAAGAUGCTT against Noc3l the z-score was 3.32 (active). In the case of GGGUGGGAGACGAAGAUAATT against Usp17lf, the z-score is reported as -0.12. In the case of GCCUUACUGGGUUACUUGUTT against Cdkn2d, the z-score is reported as 3.22 (active). CCUUGUUAGAGCAUUACAATT against Rprd1a showed a z-score of 1.34. With CGAAAUCUUUUCUAACCACTT against Drd4 the z-score was 6.59 (active). For GGAUGGCUACCGAAAAAAUTT against Eif3c, the z-score was 0.967. With GGACAACAGCAAAACAUCUTT against Atoh1 the z-score was -0.757. In the case of GCAACAGUGAAAUAGCACATT against Krit1, the z-score is reported as 0.179. For CCUCGUAUUAGAUGAUGCATT against Snrpe, the z-score was -2.79 (active). With GGCGAAUUAUUGAAAACGUTT against Actr8 the z-score was 0.916. In the case of GGCAGGACGAACAUGGCUATT against Hspb1, the z-score is reported as 1.2. In the case of GCAUCGCAUAUUGGAAUGCTT against Lim2, the z-score is reported as 0.366. With GGACUCAAACGACACAUGCTT against Eci2 the z-score was 2.42 (active). In the case of GCUAAUGGUCCAUUGAUAUTT against Btn2a2, the z-score is reported as 0.229. With CUCUGUACUUGGGCAGGAATT against Cyp2c65 the z-score was 2.9 (active). CCUCUUGAGGUCUCGUCAATT against Fam221b showed a z-score of -0.0968. Work on GGCGAAAAUUACUCGAAAGTT against Penk yielded a z-score of 0.941. In the case of GCAUCACUGGAUUGUGGAUTT against Tm9sf2, the z-score is reported as 0.188. Sequence CCUGCACACCAAGUAUCUGTT against Ccl6 has a z-score of -0.252. CCACCAUUUACUGAGUUUATT against Scn2b gave a z-score of -0.324. GCCAAAGUCUUGCUAUGUGTT against Uba7 gave a z-score of -0.481. With GGCUCAAUAAAAUGAAGUGTT against Elovl2 the z-score was 2.03 (active). For GGAUACCAUCAUUGAUGUCTT against Dmap1, the z-score was -2.29 (active). GGCAAACUUAUCUUCUUCUTT against Ahsa1 showed a z-score of -1.89. In the case of CCUUUGAAAAAGCUUGCCATT against Tor1aip2, the z-score is reported as 0.0385. In the case of CCAUCCGUAACAUCGACUGTT against Mboat7, the z-score is reported as -0.293.
